Screening results deposited in PubChem by The Scripps Research Institute Molecular Screening Center.
Hits are enriched below; roughly 2.9% of the tested compounds scored in any of these assays.
KLK7 zymogen act = proKLK7 zymogen activators, primary screen, biochemical, fluorescence intensity; purified proKLK7, EDANS-DABCYL substrate fluorescence; 100% is mature enzyme control, 0% vehicle; activation, % at 7 µM; 0.9% of 370,000 active;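 active means activation above the mean of all tested compounds plus 3 SD, computed per campaign excluding outliers beyond control limits, cut at about 13% in these data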
Target sequence (P49862 whole entry, looked up): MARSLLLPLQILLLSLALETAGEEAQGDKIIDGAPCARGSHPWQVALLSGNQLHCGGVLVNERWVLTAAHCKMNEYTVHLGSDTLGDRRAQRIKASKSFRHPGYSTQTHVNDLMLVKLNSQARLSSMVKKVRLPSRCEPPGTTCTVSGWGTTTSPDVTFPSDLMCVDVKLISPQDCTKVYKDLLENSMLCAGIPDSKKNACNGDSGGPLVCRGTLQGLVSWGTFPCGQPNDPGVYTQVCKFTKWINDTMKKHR
PLC-beta3 inh = human PLC-beta3 inhibitors, primary screen, biochemical, fluorescence; 1-phosphatidylinositol 4,5-bisphosphate phosphodiesterase beta-3 (Homo sapiens), Q01970; Purified PLC-beta3, fluorogenic substrate; inhibition, % at 12.2 µM; 0.18% of 370,000 active; AID 720704, 2013; in the data active means inhibition above about 11%;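 further: 0% = median of compound wells on plate and 100% = full blocker control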
PLCg1 inh = PLC-gamma1 enzyme inhibitors, primary screen, biochemical, fluorescence, purified enzyme. 0.84% of 370,000 active. fluorogenic substrate. 1-phosphatidylinositol 4,5-bisphosphate phosphodiesterase gamma-1 (Homo sapiens), P19174. AID 720700, 2013. inhibition, % at 12.2 µM; in the data active means inhibition above about 9.5%
ADAM17 inh = ADAM17 inhibitors, primary screen, biochemical, QFRET; recombinant ADAM17, EDANS/DABCYL FRET peptide cleavage; inhibition, % at 6.95 µM; 0.83% of 370,000 active; AID 720648, 2013;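 active means inhibition above the mean of compounds lying between control limits plus 3 SD, set per campaign, cut at about 8.5% in these data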;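 further: 0% = DMSO-only wells as the low control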
ADAM10 inh = human ADAM10 inhibitors, primary screen, biochemical, QFRET, HTS. Disintegrin and metalloproteinase domain-containing protein 10 (Homo sapiens), O14672. recombinant ADAM10, EDANS/DABCYL FRET peptide cleavage, 3 h. 0.62% of 370,000 active. AID 720582, 2013. inhibition, % at 7 µM;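 active means inhibition above a per-campaign cutoff equal to the mean of compounds falling between control-based bounds plus 3 SD, cut at about 20% in these data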;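 further: 0% = DMSO wells while the 100% control is not disclosed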
ADAM10 confirm = human ADAM10 inhibitors, confirmation, biochemical, QFRET, triplicate; shares compounds with ADAM10 inh; ADAM10 QFRET peptide cleavage, EDANS fluorescence; inhibition, % at 6.95 µM; 1% of 2,100 active; AID 743208, 2013;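 active means inhibition above about 20% chosen separately for each screening run, limit read from the data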;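 further: 0% = DMSO wells and 100% = marimastat wells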
ADAM17 ctr = ADAM17 inhibitors, counter-screen for ADAM10 exosite inhibitor project, biochemical, QFRET, high throughput; AID 743214, 2013; inhibition, % at 6.95 µM; shares compounds with ADAM10 inh; 0.5% of 2,100 active; ADAM17 QFRET peptide cleavage, EDANS fluorescence;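 active means mean triplicate inhibition above the solvent-only control wells' mean plus 3 SD, cut at about 12% in these data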;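 further: 0% = DMSO wells and 100% = marimastat wells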
ADAM10 counter = ADAM10 inhibitors, counter-screen for ADAM17 exosite inhibitor project, biochemical, FRET, human ADAM10. inhibition, % at 6.95 µM. 47% of 2,900 active. recombinant ADAM10, EDANS/DABCYL FRET peptide cleavage, 3 h. shares compounds with ADAM17 inh;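 active means mean inhibition over the triplicate runs exceeds the activity threshold set in the earlier primary screen, cut at about 20% in these data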;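 further: 0% = DMSO wells and 100% = marimastat wells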
ADAM17 confirm = ADAM17 inhibitors, hit retest, confirmation, biochemical, QFRET peptide cleavage. shares compounds with ADAM17 inh. recombinant ADAM17, EDANS/DABCYL QFRET peptide cleavage. inhibition, % at 6.95 µM. 65% of 2,900 active;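 active means mean inhibition across replicates above the hit cutoff set in the primary screen, cut at about 8.5% in these data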;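 further: 0% = DMSO wells and 100% = marimastat wells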
Active calls of the source: *; i = inactive; · = not tested or not shown.

SMILES	KLK7 zymogen act	PLC-beta3 inh	PLCg1 inh	ADAM17 inh	ADAM10 inh	ADAM10 confirm	ADAM17 ctr	ADAM10 counter	ADAM17 confirm
CC(C)C[C@H](NC(=O)c1nc[nH]c1C(=O)NCCCCCNC(=O)OC(C)(C)C)C(=O)OC(C)(C)C	-1	-1	-3	9.8*	23*	4	0	35*	15*
COC(=O)[C@]12C[C@H](CC(=O)NCc3cccc(C(F)(F)F)c3)C(=O)N(Cc3ccco3)C1=C[C@H](C1CCCC1)O[C@@H]2C	1	0	2	9.0*	21*	7	1	17	8.9*
CC(=O)c1cccc(-c2ccnc3c2CC(C(=O)Nc2ccc(Cl)cc2)O3)c1 (stereo not given)	0	7	6	8.7*	24*	3	1	11	7
C=CCC[C@H](Cc1ccc(F)cc1)C(=O)OC[C@@H](Cc1c[nH]c2ccccc12)NC(=O)[C@@H](CC=C)CC(=O)NCCO	0	5	1	17*	27*	5	2	35*	17*
CCn1cc(C(=O)NCC2CCCO2)c2cc(OC)c(OC)cc2c1=O (stereo not given)	0	2	2	-3	-11	·	·	·	·
COc1ccc(NC(=O)C(Cl)=C(Cl)Cl)cn1	-1	3	0	0	-2	·	·	·	·
CC(C)(C)CC(=O)Nc1cccc2c1CCCC2	0	0	2	0	11	·	·	·	·
CC1(C(=O)NCc2ccc(C(F)(F)F)cc2)CCN1Cc1cc2ccccc2o1 (stereo not given)	0	1	5	11*	24*	2	0	15	7
CC(C)C[C@H](NC(=O)c1nc[nH]c1C(=O)NCC(=O)OCc1ccccc1)C(=O)OCc1ccccc1	0	-4	9	24*	45*	6	2	36*	21*
O=C(CSc1nnc(-c2ccc(Cl)cc2)n1-c1ccccc1)NN=Cc1c[nH]c2ccccc12	0	3	7	16*	29*	8	2	42*	18*
COc1c2ccccc2nc2ccccc12	7	-256	-210	-482	i	·	·	·	·
CC(C)=C[C@H]1C[C@H](C)[C@H]2CC[C@H](C)c3c(O[C@@H]4OC[C@@H](O)[C@H](O)C4O)c(O)c(C)c1c32 (stereo not given in full)	1	5	3	21*	30*	6	3	15	9.1*
CC(=O)c1cccc(-c2ccc3c(c2)C(C)(Cc2ccccc2C#N)C(=O)N3)c1 (stereo not given)	-1	-1	1	-2	-1	·	·	·	·
CC(C)N1Cc2nnn(Cc3ccccc3)c2-c2cc(N3CCCC3)ccc2S1(=O)=O	-4	-56	-40	-7	-37	·	·	·	·
COc1cc2c(cc1OC)CN(C(=O)c1ccc(S(=O)(=O)N3CCCC3)cc1)CC2	0	-8	-2	-2	-3	·	·	·	·
Cc1ccc(Nc2nc(N/N=C/c3c[nH]c4ccccc34)nc(N3CCOCC3)n2)cc1	-1	3	4	10*	22*	8	3	27*	16*
Cc1cc(C)c2c(N)c(C(=O)Nc3c(C)n(C)n(-c4ccccc4)c3=O)sc2n1	2	-93	-63	-13	-123	·	·	·	·
O=C(CSC1CC(=O)N(CC(c2ccccc2)c2ccccc2)C1=O)Nc1ccc(Cl)cc1 (stereo not given)	0	0	2	16*	25*	9	3	32*	20*
O=C(O)CCSC1CC(=O)N(c2ccccc2)C1=O (stereo not given)	0	-4	1	-4	0	·	·	·	·
COc1ccc(-c2nn(-c3ccccc3)cc2/C=N/NS(=O)(=O)c2ccccc2)cc1	0	-9	-6	4	11	·	·	·	·
CCOC(=O)c1ccc(NC(=O)Cn2nnc(-c3ccccc3C)n2)cc1	0	-5	-5	10*	22*	6	1	41*	24*
COc1ccc(C2C(C(=O)Nc3ccc(F)cc3F)CCC(=O)N2c2ccc(OC)cc2)cc1 (stereo not given)	0	4	-2	1	-4	·	·	·	·
CC1(C)Oc2cc3oc(=O)ccc3cc2C[C@@H]1O	3	-112	-87	-340	i	·	·	·	·
CCOC(=O)C1=NOC(C(=O)NC2CCCC2)(C(=O)c2ccc(OC)cc2)C1 (stereo not given)	0	-3	3	2	-1	·	·	·	·
O=[N+]([O-])c1cc(Cl)cc(/C=N/NC(=S)Nc2ccc(S(=O)(=O)N3CCOCC3)cc2)c1O	0	-32	-20	17*	35*	8	1	29*	18*
OC(c1ccccc1)(c1nc(-c2ccc3c(c2)OCO3)cs1)C(F)(F)F (stereo not given)	0	5	1	9.2*	23*	13	4	25*	14*
Oc1ccccc1-c1cc(-c2ccccc2)n[nH]1	0	2	0	5	18	·	·	·	·
COc1ccc(NC(=O)CC2C(=O)N(C)C(=S)N2CCc2ccc(F)cc2)cc1 (stereo not given)	1	-4	5	12*	21*	1	0	25*	14*
COc1ccccc1NC1=C(C)C(=O)CC1	0	3	-1	-1	-7	·	·	·	·
Cc1ccc(C)c(Nc2nc3ccccc3[nH]2)c1	0	-8	-1	-3	6	·	·	·	·
